{"source": "PubChem BioAssay (EPA / NIEHS)", "key": {"[1]": {"assay": "Tanguay_ZF_120hpf_CFIN_legacy: (Legacy) Oregon State University Tanguay Lab 120 Hour Post-fertilization zebrafish Assay for Caudal Fin Malformation (AID 2283649)", "outline": "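Binary presence or absence of caudal fin malformation at 120 hpf, read by brightfield microscopy, with DMSO as baseline. Larvae came from 5D wild-type embryos exposed statically from 6 hpf at 28C after pronase dechorionation.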"}, "[2]": {"assay": "Tanguay_ZF_120hpf_PIG_legacy: (Legacy) Oregon State University Tanguay Lab 120 Hour Post-fertilization zebrafish Assay for Pigmentation Malformation (AID 2283650)", "outline": "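Pigment malformation recorded as a binary call at 120 hpf in zebrafish (Tropical 5D) exposed singly from 6 hpf after pronase dechorionation. Static, sealed, 28C exposure, 0.64% DMSO; mortality excludes scoring; positive-direction fit against DMSO.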"}, "[3]": {"assay": "Tanguay_ZF_120hpf_CIRC_legacy: (Legacy) Oregon State University Tanguay Lab 120 Hour Post-fertilization zebrafish Assay for Circulatory Malformation (AID 2283651)", "outline": "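Embryos are dechorionated at 4 hpf, plated one per well at 6 hpf, then held under static exposure at 28C until 120 hpf. Malformations are recorded as binary calls; mortality excludes other endpoints.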"}, "[4]": {"assay": "Tanguay_ZF_120hpf_NC_legacy: (Legacy) Oregon State University Tanguay Lab 120 Hour Post-fertilization zebrafish Assay for Notochord and Tail Malformation (AID 2283656)", "outline": "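Binary scoring of notochord distortion by brightfield microscopy; embryos dying were not scored. Wild-type Tropical 5D embryos, chorion removed, exposed singly and statically from 6 to 120 hpf, 28C, sealed, 0.64% DMSO.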"}, "[5]": {"assay": "Tanguay_ZF_120hpf_TR_legacy: (Legacy) Oregon State University Tanguay Lab 120 Hour Post-fertilization zebrafish Assay for Touch Response (AID 2283667)", "outline": "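Binary touch-response endpoint in larvae at 120 hpf after static waterborne exposure from embryo stage (28°C, 0.64% DMSO vehicle, 5 uM trimethyltin chloride as positive control); embryos dead at 24 or 120 hpf excluded; fitted as gain versus DMSO.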"}, "[6]": {"assay": "CCTE_Padilla_ZF_144hpf_TERATOSCORE: (Legacy) CCTE's 144 Hour Post-fertilization zebrafish Assay Teratoscore, Padilla Lab (AID 2283679; active = hit-call score of the fitted dose curve at least 0.9, where 1 is the maximum; inactive = score below 0.9;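 as to AC50: higher score means more developmental defects relative to DMSO baseline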)", "outline": "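Larvae scored by eye at 144 hpf for death, hatching and malformations after a day in clean Hanks'. Before that, daily-renewed exposure at 80 uM (0.4% DMSO, 26C) from roughly 6-8 hpf through 5 dpf, 4 embryos per chemical.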"}, "[7]": {"tested_on": "Thyroperoxidase (TPO), gene 54314", "assay": "CCTE_Simmons_AUR_rTPO: CCTE's Amplex UltraRed Assay for Thyroperoxidase (TPO) Inhibition, Simmons Lab (AID 2283662);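 as to AC50: potency for loss of signal meaning inhibition of peroxidase activity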", "outline": "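Rat thyroid microsomes (5 ug protein) were incubated with test compound (8 concentrations, 5 nM–87.5 uM final, 0.5% DMSO), 25 uM Amplex UltraRed and 300 uM H2O2 in 200 mM phosphate buffer for 30 min at 37C in the dark; fluorescence read at 544/590 nm.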"}, "[8]": {"assay": "CCTE_Simmons_CellTiterGLO_HEK293T: Viability Assessment in CCTE's Assays for Thyroperoxidase (TPO) Inhibition, Simmons Lab (AID 2283665);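 as to AC50: actives reduce ATP signal below DMSO vehicle meaning cytotoxicity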", "outline": "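Cells were seeded overnight, then exposed to an eight-point series up to 87.5 uM final for 24 hours. CellTiter-Glo reagent was added and luminescence read after 20 min, giving ATP-based viability versus DMSO.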"}, "[9]": {"assay": "STM_H9_OrnithineISnorm_perc: Stemina devTOX quickPredict H9 human embryonic stem cell (hESC)-based Assay for Ornithine (ORN) Metabolite Biomarker, Normalized (AID 2283712; active = hit-call score of the fitted dose curve at least 0.9, where 1 is the maximum; inactive = score below 0.9;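 also: ornithine released into spent medium during last day measured by mass spectrometry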)", "outline": "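Ornithine secreted by H9 hESCs after 72h compound treatment (daily media/compound renewal) was quantified in final-day media by UPLC-HRMS. Values are isotope-standard-normalized, expressed relative to 0.1% DMSO, fitted in positive direction.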"}, "[10]": {"assay": "STM_H9_CystineISnorm_perc: Stemina devTOX quickPredict H9 human embryonic stem cell (hESC)-based Assay for Cystine (CYSS) Metabolite Biomarker, Normalized (AID 2283713; active = hit-call score of the fitted dose curve at least 0.9, where 1 is the maximum; inactive = score below 0.9)", "outline": "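Cells are held undifferentiated and treated for 72h, receiving fresh medium with compound every 24h. Cystine secreted during the final day is quantified by UPLC-HRMS against a labeled spike-in, then expressed relative to the DMSO vehicle median.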"}, "[11]": {"assay": "STM_H9_OrnCyssISnorm_ratio: Stemina devTOX quickPredict H9 human embryonic stem cell (hESC)-based Assay for Ornithine (ORN):Cystine (CYSS) Ratio (AID 2283714)", "outline": "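Ratio of internal-standard-normalized ornithine to cystine, measured by UPLC-HRMS in spent media from the last 24 h. H9 cells kept pluripotent, dosed 72 h with daily media and compound renewal; DMSO 0.1% serves as baseline.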"}, "[12]": {"assay": "CEETOX_H295R_MTT_cell_viability: Viability Assessment in the CeeTox HT-H295R MTT Assay (AID 2283718; active = hit-call score of the fitted dose curve at least 0.9, where 1 is the maximum; inactive = score below 0.9)", "outline": "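MTT reduction (0.5 mg/ml, 4 h at 37 C; absorbance at 570 and 650 nm) gave viability as background-corrected percent change versus controls. H295R cells had 48 h forskolin (10 uM) prestimulation, then 48 h chemical exposure at 0.1% DMSO.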"}, "[13]": {"tested_on": "Thyroperoxidase (TPO), gene 445522", "assay": "CCTE_Simmons_GUA_TPO: CCTE's Guaiacol Assay for Thyroperoxidase (TPO) Inhibition, Simmons Lab (AID 2283750)", "outline": "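Porcine thyroid microsomes (25 ug) in 200mM potassium phosphate, preincubated 30 s at 37C with compound (8 concentrations, 5 nM–87.5 uM) and 35mM guaiacol; 1mM H2O2 starts reaction. Absorbance change at 450nm over first 80 s; loss of signal versus DMSO, three replicates.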"}}, "note": "Where “and” joins values, the source holds several entries; their conditions need not be identical. Identical values can stand only once. Records with an inconclusive call do not appear. Calls of active or inactive are those of the source. The calls were made as follows, unless noted: active = hit-call score of the fitted dose curve at least 0.9, where 1 is the maximum; inconclusive = response in the unintended direction; inactive = score below 0.9.", "data": [{"compound": "Oc1c(Cl)cc(Cl)cc1Cl", "values": [{"measurement": "outcome", "setting": "[1]", "result": "inactive"}, {"measurement": "outcome", "setting": "[2]", "result": "inactive"}, {"measurement": "outcome", "setting": "[3]", "result": "inactive"}, {"measurement": "outcome", "setting": "[4]", "result": "inactive"}, {"measurement": "outcome", "setting": "[5]", "result": "inactive"}, {"measurement": "AC50", "setting": "[6]", "result": "3.97 µM (active)"}]}, {"compound": "N#CCC#N", "values": [{"measurement": "AC50", "setting": "[7]", "result": "7.66 µM (active)"}, {"measurement": "outcome", "setting": "[8]", "result": "inactive"}]}, {"compound": "Clc1cccc(Cl)c1Cl", "values": [{"measurement": "outcome", "setting": "[1]", "result": "inactive"}, {"measurement": "outcome", "setting": "[2]", "result": "inactive"}, {"measurement": "outcome", "setting": "[3]", "result": "inactive"}, {"measurement": "outcome", "setting": "[4]", "result": "inactive"}, {"measurement": "outcome", "setting": "[5]", "result": "inactive"}]}, {"compound": "Nc1ccc(N)cc1", "values": [{"measurement": "AC50", "setting": "[7]", "result": "5.63 µM (active)"}, {"measurement": "AC50", "setting": "[8]", "result": "32 µM (active)"}]}, {"compound": "CCCCCCCCCCCCc1cccc(S(=O)(=O)O)c1", "values": [{"measurement": "outcome", "setting": "[3]", "result": "inactive"}, {"measurement": "outcome", "setting": "[4]", "result": "inactive"}, {"measurement": "AC50", "setting": "[7]", "result": "39.4 µM (active)"}, {"measurement": "AC50", "setting": "[8]", "result": "30.4 µM (active)"}, {"measurement": "outcome", "setting": "[5]", "result": "inactive"}, {"measurement": "AC50", "setting": "[6]", "result": "53 µM (active)"}]}, {"compound": "CN(N=O)C(N)=O", "values": [{"measurement": "AC50", "setting": "[7]", "result": "58.9 µM (active)"}, {"measurement": "outcome", "setting": "[8]", "result": "inactive"}]}, {"compound": "CN(C)C(=S)S", "values": [{"measurement": "outcome", "setting": "[2]", "result": "inactive"}, {"measurement": "outcome", "setting": "[3]", "result": "inactive"}, {"measurement": "AC50", "setting": "[4]", "result": "1.05 µM (active)"}, {"measurement": "AC50", "setting": "[7]", "result": "30.8 µM (active)"}, {"measurement": "AC50", "setting": "[8]", "result": "8.68 µM (active)"}, {"measurement": "outcome", "setting": "[5]", "result": "inactive"}, {"measurement": "AC50", "setting": "[6]", "result": "12.4 µM (active)"}, {"measurement": "AC50", "setting": "[9]", "result": "66.3 µM (active)"}, {"measurement": "AC50", "setting": "[10]", "result": "75.9 µM (active)"}, {"measurement": "AC50", "setting": "[11]", "result": "71.7 µM (active)"}, {"measurement": "outcome", "setting": "[12]", "result": "inactive"}, {"measurement": "AC50", "setting": "[13]", "result": "250 µM (active)"}]}, {"compound": "CCCCCCCCCCCCOS(=O)(=O)O", "values": [{"measurement": "AC50", "setting": "[7]", "result": "28 µM (active) and 48.7 µM (active)"}, {"measurement": "AC50", "setting": "[8]", "result": "31.9 µM (active) and 92.3 µM (active)"}]}, {"compound": "O=C(CCl)Nc1ccccc1", "values": [{"measurement": "AC50", "setting": "[7]", "result": "16 µM (active)"}]}, {"compound": "CC(C)O.CC(C)O.OCCN(CCO)CCO.OCCN(CCO)CCO.[Ti]", "values": [{"measurement": "outcome", "setting": "[2]", "result": "inactive"}, {"measurement": "outcome", "setting": "[3]", "result": "inactive"}, {"measurement": "outcome", "setting": "[4]", "result": "inactive"}, {"measurement": "outcome", "setting": "[5]", "result": "inactive"}, {"measurement": "outcome", "setting": "[6]", "result": "inactive"}, {"measurement": "outcome", "setting": "[9]", "result": "inactive"}, {"measurement": "AC50", "setting": "[10]", "result": "74.1 µM (active)"}, {"measurement": "AC50", "setting": "[11]", "result": "72.4 µM (active)"}]}, {"compound": "CC(C)(C)c1ccccc1O", "values": [{"measurement": "outcome", "setting": "[1]", "result": "inactive"}, {"measurement": "outcome", "setting": "[2]", "result": "inactive"}, {"measurement": "outcome", "setting": "[3]", "result": "inactive"}, {"measurement": "outcome", "setting": "[4]", "result": "inactive"}, {"measurement": "outcome", "setting": "[7]", "result": "inactive"}, {"measurement": "AC50", "setting": "[8]", "result": "55.4 µM (active)"}, {"measurement": "outcome", "setting": "[12]", "result": "inactive"}]}, {"compound": "N#CS", "values": [{"measurement": "AC50", "setting": "[7]", "result": "10.6 µM (active) and 8.87 µM (active)"}, {"measurement": "outcome", "setting": "[8]", "result": "inactive"}, {"measurement": "outcome", "setting": "[9]", "result": "inactive"}, {"measurement": "outcome", "setting": "[10]", "result": "inactive"}]}, {"compound": "O=c1[nH]c(=O)n(Cl)c(=O)n1Cl", "values": [{"measurement": "outcome", "setting": "[7]", "result": "inactive"}, {"measurement": "outcome", "setting": "[8]", "result": "inactive"}]}]}
